Assay outcomes as filed in PubChem BioAssay.
Most compounds without a hit are left out; they make up all but 1.5% or so of the library.
Giardia killer: kills Giardia lamblia | Giardia lamblia trophozoite viability | 340,000 compounds, 0.15% hits | activity change, % at 7.66 µM, hits read low; in the data active = activity change below about -80%; inconclusive = between about -30% and that limit;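 note: parasites exposed to compound for two days anaerobically before the ATP read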
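Giardia trophozoites, 100 cells per well, were exposed to compounds for 48 hrs at 37 deg C under anaerobic conditions; viability was then read as ATP content by bioluminescence after 15-30 min at room temperature.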
TrxR1 inh: rat TrxR1 inhibition; recombinant rTrxR1, NADPH fluorescence consumption, selenite substrate; Potency, µM (doses to about 114 µM), most hits filed as inhibitors; 390,000 compounds, 1% hits; note: nearly all actives have a fitted effect of over 65% in size
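Rat TrxR1 (90 nM in the dispensed reagent) was pre-reduced with 400 uM NADPH for 5 min at room temperature, then incubated with compound for 15 min. After 400 uM selenite was added, NADPH fluorescence (Ex 340/Em 450 nm) was followed for 8 min.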
PI4K2A inh: blocks human PI4K2A kinase activity; purified PI4K2A, ADP-Glo luminescence, 1 h; active compounds read low; activity change, negative = inhibition, % at 76.9 µM; 420,000 compounds, 0.13% hits; AID 1346378; in the data active = activity change below about -50%; inconclusive = mostly about -30% to -49%
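Compounds are screened against recombinant PI4K2A using PI as substrate and ATP, the latter dispensed at 300 microM. Reactions run one hour at ambient temperature before ADP-Glo detection; full inhibition defined by wells lacking enzyme.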
TrxR1 substrate: is turned over as a substrate by rat TrxR1; purified TrxR1 substrate turnover, NADPH consumption readout; Potency, µM (titrated, usually from 114 µM); 390,000 compounds, 0.01% hits; note: nearly all actives have a fitted effect of over 50% in size
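Rat TrxR1, dispensed at 90 nM, was prereduced with 400 uM NADPH (final) for 5 min at ~22 deg C, then incubated with compound 15 min before 400 uM selenite. A first-read NADPH fluorescence drop versus no-compound background flagged substrates.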
GALK inhibitor: galactokinase (human) inhibition; 270,000 compounds, 0.007% hits; AID 1868; Purified GALK, Kinase-Glo residual ATP luminescence; Potency, µM (top dose mostly 57.5 µM), most hits filed as inhibitors
Target sequence (P51570 whole entry, looked up): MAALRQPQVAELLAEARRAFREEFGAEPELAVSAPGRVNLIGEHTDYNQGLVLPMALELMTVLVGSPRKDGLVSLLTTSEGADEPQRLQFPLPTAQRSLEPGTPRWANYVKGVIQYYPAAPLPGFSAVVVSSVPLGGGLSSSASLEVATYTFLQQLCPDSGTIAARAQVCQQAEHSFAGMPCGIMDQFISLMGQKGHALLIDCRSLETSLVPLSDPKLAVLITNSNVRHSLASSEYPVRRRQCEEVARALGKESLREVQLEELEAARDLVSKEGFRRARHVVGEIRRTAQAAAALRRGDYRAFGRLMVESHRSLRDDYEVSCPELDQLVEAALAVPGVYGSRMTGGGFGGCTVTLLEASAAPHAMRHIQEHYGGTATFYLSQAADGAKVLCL
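ATP-depletion format; final 35 uM ATP, 100 uM D-galactose, 5 nM enzyme; pH 8.0 HEPES/Mg2+ buffer; 60 min RT; luminescence read 10 min after detection reagent.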
Coupling enz: inhibits coupling enzyme system, counter-screen for aldolase hits | coupling enzyme system counterscreen, AmpLite Red fluorescence | activity change, negative = inhibition, % at 58.2 µM, hits read low | 290,000 compounds, 0.67% hits; in the data active = activity change below about -30%
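Activity here indicates interference with the coupling reaction, not aldolase inhibition. Compounds at 57.5 uM final met coupling enzymes for 10 min at RT; substrate and AmpLite Red detection followed, with a 525/598 nm fluorescence read after 20 min.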
A number is an active result; n = inactive; u = inconclusive; x = no result given; ! = not confirmed by another sample; [ ] = remark or other dose. Unless noted, calls come from the whole dose curve; as a rule, active = well fitted curve in the direction sought with a large enough effect; inconclusive = small, poorly fitted or top-dose-only effect, or another doubt; inactive = no such curve, though single readings can be large; an effect the other way counts as inactive or inconclusive.

SMILES	Giardia killer	TrxR1 inh	PI4K2A inh	TrxR1 substrate	GALK inhibitor	Coupling enz
C=CCNC1=C(Cl)C(=O)N(c2ccccc2Cl)C1=O	n	25µM	n	n	n	n
Brc1cc(Br)c[n+](CCc2ccccc2)c1	x	n	x	n	x	x
Cc1cccc(NC(=O)c2ccc(-n3cccn3)c([N+](=O)[O-])c2)c1	n	u	n	n	n	-33
CC[C@H](C)[C@H](NC(=O)[C@H](CO)NC(=O)[C@H](C)NC(=O)[C@H](C)NC(=O)[C@H](CCC(N)=O)NC(=O)[C@H](CCCCN)NC(=O)[C@H](CCCN=C(N)N)NC(=O)[C@@H](N)CS)C(=O)N[C@@H](CCCCN)C(=O)N[C@H](C(=O)N[C@@H](C)C(=O)N[C@H](C(=O)N[C@@H](CO)C(=O)O)C(C)C)C(C)C	x	x	x	x	x	n
CC(C)(C)n1ncc2c(=O)n(Cc3ccc(SC(=O)O)cc3Cl)cnc21	x	n	x	n	x	x
O=c1sc(/C=N/Nc2ccccc2)c(Cl)n1Cc1ccccc1	n	13µM	n	n	n	n
CCc1nnc(N/N=C/c2ccc(O)c(OC)c2)n1N	n	n	n	n	n	n
Cc1ccc(NC(=O)c2cccc(NC(=O)/C=C/c3ccco3)c2)cc1C	n	20µM	n	n	n	n
CCOC(=O)CN1C(=O)S/C(=C/c2ccc(N3CCCCC3)o2)C1=O	n	50µM	n	n	n	n
Cc1cc2nc(-c3ccccn3)c(-c3ccccn3)nc2cc1C	x	x	x	x	n	n
C=CCN(C)CC#CCCCCl	x	x	n	x	x	x
COc1ccc(OC)c(C(Cc2ccnc3ccccc23)Cc2ccnc3ccccc23)c1	x	n	x	n	x	x
Cc1cc(C(=O)c2ccccc2)cc(C)c1O	n	n	n	n	x	x
O=C1C(O)=C(O)C(=O)c2ccccc21	n	u	-50	n	x	x
COc1cc2nc(N3CCCN(C)CC3)nc(NC3CCOCC3)c2cc1OC	x	n	x	n	x	x
CN(c1ccccc1)S(=O)(=O)c1ccc(NC(=O)c2nc(S(C)(=O)=O)ncc2Cl)cc1	n	0.79µM	n	n	n	x
CCOC(=O)CCCCC(=O)c1[nH]c(=O)[nH]c1CSc1nc(C)cc(C)n1	n	n	n	n	n	n
COc1ccc(CN2C(=O)C(NC(=O)c3ccccc3C)(C(F)(F)F)N=C2c2ccccc2)cc1 (centres undefined)	x	n	n	n	x	x
COc1ccc(C2Nc3cccc4cccc(c34)N2)cc1	n	u	n	n	n	n
CC(C)(C)C1=CC(=O)C(=O)C(C(C)(C)C)=C1	n	n	n	n	n	-48
Cc1cc(O)c(C(c2ccccc2)N2CCC(C)CC2)c(=O)n1Cc1ccco1 (centres undefined)	x	n	n	n	x	x
COc1ccccc1NC(c1cccnc1)c1ccc2cccnc2c1O (centres undefined)	n	0.71µM	n	n	n	n
O=C1C(=O)c2ccc(-c3ccccc3)cc2-c2ccccc21	n	u	-63	10µM	u	-72
COC(=O)CCC(=O)OC1(C)C(=O)C2=CN(CCN3CCOCC3)C(c3ccc(OC)cc3)=CC2=C(Br)C1=O (centres undefined)	x	x	x	x	n	-37!
CCCCOc1cccc(C(=O)NC(=S)Nc2cccnc2)c1	n	25.1µM	n	n	n	n
SMILES	Giardia killer	TrxR1 inh	PI4K2A inh	TrxR1 substrate	GALK inhibitor	Coupling enz
CCOC(=O)N1CCN(c2cc(=O)n(-c3ccc(Br)cc3)c(=O)[nH]2)CC1	n	18µM	n	n	n	n
CCSc1ncc(Cl)c(C(=O)Nc2ccc(S(=O)(=O)N3CCC(C)CC3)cc2)n1	x	n	n	n	x	x
O=c1c2ccccc2nc(/C=C/c2ccc([N+](=O)[O-])cc2)n1CCCO	n	n	n	n	n	n
CCOC(=O)c1ccc(N=Cc2nc(-c3ccccc3)oc2OC(C)=O)cc1	n	2µM	n	n	n	n
COc1ccccc1N1CSC2=C(C#N)C(c3ccc(SC)cc3)CC(=O)N2C1 (centres undefined)	n	13µM	n	n	n	-38
COc1cc(/C=C2\C(=O)N(c3cccc(C(=O)O)c3)N=C2C)ccc1OCc1ccccc1	x	x	-59	x	x	x
CC(=O)Nc1ccc(/C=C/C(=O)c2ccc(-n3nncc3-c3ccccc3)cc2)cc1	n	n	x	n	x	x
Cc1cc(NS(=O)(=O)c2ccc(NC(=S)NC(=O)c3ccc(C(C)(C)C)cc3)cc2)no1	n	45µM	n	n[0.457 µM]	x	n
O=S(=O)(Nc1cccc2ccccc12)c1cccs1	n	n	n	n	n	x
C[C@H]1C[C@H](O)c2ccsc2S1(=O)=O	x	x	n	x	x	x
O=C(CN1C(=O)NC2(CCCC2)C1=O)Oc1ccc2ccc(=O)oc2c1	n	79µM	n	n	x	x
Cc1ccccc1Nc1nc(CSc2nnc(-c3ccoc3C)n2C)cs1	n	50µM	n	n	n	n
COC(=O)c1c(-c2cccs2)csc1NC(=O)COc1ccc(C(C)C)cc1	x	n	n	n	x	x
COc1ccccc1NC(=O)Cc1csc(NC(=S)Nc2ccc(C)cc2)n1	n	8.91µM	n	n	n	x
CCS(=O)(=O)c1ncc(Cl)c(C(=O)Nc2ccccc2)n1	x	2.5µM	n	n	x	x
Cc1c(C(=O)O)cccc1-c1ccc(/C=C2/NC(=O)N(c3ccccc3)C2=O)o1	n	n	n	n	n	n
C/C(Cn1nnc([N+](=O)[O-])n1)=N\NC(=O)c1ccc(C)cc1	n	n	n	n	n	-38
Cc1ccc(C#N)c(SCc2ccccc2F)n1	n	n[11.4 µM]	n	n[11.4 µM]	n	n
COc1cc2c(C(=O)c3ccccc3)c3c4c(cc(OC)c(OC)c4c2cc1OC)CCN3C	x	x	x	x	x	n
C=C(C)C(=O)/C=C/c1ccc(C(F)(F)F)cc1	x	x	x	x	x	n
